A selection: hits, their analogues and other compounds. The true share with any hit is near 1.1%.
LmPK inh = LmPK (Leishmania mexicana) enzyme inhibition. purified LmPK, Kinase-Glo ATP luminescence, 1 h. Potency, µM (series often up to 57.5 µM), hits mostly inhibitors. hit rate 0.37% among 290,000
Target sequence (Q27686 whole entry, looked up): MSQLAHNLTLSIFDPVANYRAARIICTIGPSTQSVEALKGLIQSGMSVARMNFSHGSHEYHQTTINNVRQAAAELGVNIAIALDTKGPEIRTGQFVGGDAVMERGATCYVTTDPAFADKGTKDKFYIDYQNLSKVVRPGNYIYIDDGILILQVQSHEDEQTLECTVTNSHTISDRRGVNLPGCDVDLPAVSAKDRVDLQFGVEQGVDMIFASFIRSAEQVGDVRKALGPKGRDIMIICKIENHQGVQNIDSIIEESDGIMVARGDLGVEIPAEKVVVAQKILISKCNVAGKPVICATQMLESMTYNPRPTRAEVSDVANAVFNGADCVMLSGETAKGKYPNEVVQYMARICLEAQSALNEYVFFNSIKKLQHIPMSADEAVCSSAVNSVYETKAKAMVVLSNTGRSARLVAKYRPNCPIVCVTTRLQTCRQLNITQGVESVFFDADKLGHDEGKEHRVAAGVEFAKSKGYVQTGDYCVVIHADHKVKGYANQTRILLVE
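Kinase-Glo luminescence read after 1 h RT reaction of 0.1 nM LmPK with 0.5 mM PEP and 0.1 mM ADP. Activity scaled between uninhibited and enzyme-free controls.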
SARS PLpro yeast = SARS-CoV PLP inhibition in yeast; Potency, µM (series often up to 32.9 µM), actives largely listed as activators; AID 485353; S. cerevisiae expressing SARS-CoV PLpro, growth rescue; hit rate 0.19% among 330,000; calls by dose curve; note: nearly all actives have a fitted effect of over 55% in size
RE007 growth inh = less growth of the S. pombe RE007 Vpr strain | S. pombe RE007 Vpr strain, BacTiter-Glo ATP luminescence, 24 h | hit rate 0.21% among 360,000 | AID 651644 | Potency, µM (highest dose often 92.2 µM), usual class: inhibitors; active = well fitted falling curve with a large enough effect; inconclusive = small, poorly fitted or top-dose-only effect; inactive = no such curve, though single readings can be large or run the other way; note: nearly all actives have a fitted effect of over 50% in size
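Fission yeast strain RE007, carrying one chromosomally integrated HIV-1 vpr copy, was seeded at OD 0.01 in PMG+AL medium with 23 nL pinned compound. After 24 h at 30 °C and 99% humidity, viability was read by BacTiter-Glo luminescence.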
TbPYK inhibitor = inhibitors of Trypanosoma brucei pyruvate kinase; TbPYK enzyme, Kinase-Glo Plus ATP luminescence, 45 min; Potency, µM (doses to about 76.8 µM), actives largely listed as inhibitors; hit rate 0.12% among 410,000; AID 624173; note: nearly all actives have a fitted effect of over 50% in size
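Assay buffer: 50 mM TEA pH 7.2, 100 mM KCl, 10 mM MgCl2, 0.05% BSA, 0.01% Tween-20. Pyruvate kinase from T. brucei plus substrate met compound, then ADP (130 uM final). Luminescence was read post 45 min RT.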
Giardia FBPA inh-1 = inhibitors of Giardia lamblia fructose-1,6-bisphosphate aldolase; A8B2U2; purified Giardia FBPA; Potency, µM (series often up to 59.6 µM), hits mostly inhibitors; hit rate 0.71% among 290,000; AID 2451; note: nearly all actives have a fitted effect of over 55% in size
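Giardia FBPA (40 nM reagent) was preincubated 10 min at RT with compound (up to 57.5 uM final), then substrate plus GAPDH/TPI/NAD/arsenate coupling system with diaphorase/resazurin was added; resorufin fluorescence (525/598 nm) was read after 20 min.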
Giardia growth = Giardia lamblia growth inhibition. AID 2785. Potency, µM (top dose mostly 57.5 µM), most hits filed as inhibitors. Giardia lamblia trophozoite growth inhibition. hit rate 5% among 1,500. shares compounds with Giardia FBPA inh-1;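 note: trophozoites exposed to compound for 48 h at 37 °C; nearly all actives have a fitted effect of over 70% in size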
Mammal cell tox = toxic to mammalian cells in Giardia aldolase counter-screen | shares compounds with Giardia FBPA inh-1 | mammalian cell viability counter-screen, qHTS | Potency, µM (titrated, usually from 57.5 µM), most hits filed as inhibitors | hit rate 4% among 1,500;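 note: Chinese hamster ovary cells used as mammalian cytotoxicity surrogate; viability measured as cellular ATP by luminescence; compound exposure lasted 48 h before reading; nearly all actives have a fitted effect of over 60% in size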
Giardia FBPA inh-2 = confirmation of Giardia fructose-bisphosphate aldolase inhibitors; shares compounds with Giardia FBPA inh-1; purified Giardia aldolase enzyme activity, qHTS; Potency, µM (doses to about 57.5 µM), hits mostly inhibitors; hit rate 5% among 1,500; note: nearly all actives have a fitted effect of over 45% in size
Rabbit aldolase = blocks rabbit muscle aldolase in Giardia aldolase selectivity test; shares compounds with Giardia FBPA inh-1; Rabbit muscle FBPA enzyme inhibition, selectivity counter-screen; Potency, µM (titrated, usually from 57.5 µM), usual class: inhibitors; hit rate 4% among 1,500; note: nearly all actives have a fitted effect of over 60% in size
GAPDH counter = counter-screen for Giardia aldolase inhibitors: GAPDH coupling enzyme | shares compounds with Giardia FBPA inh-1 | GAPDH coupling enzyme counterscreen, biochemical, qHTS | Potency, µM (doses to about 57.5 µM), usual class: inhibitors | AID 2795 | hit rate 6% among 1,500; note: nearly all actives have a fitted effect of over 55% in size
Numbers stand for hits; . = inactive; ? = inconclusive; / = no result given; [ ] = dose if it differs, or a comment. Unless noted, calls come from the whole dose curve; as a rule, active = well fitted curve in the direction sought with a large enough effect; inconclusive = small, poorly fitted or top-dose-only effect, or another doubt; inactive = no such curve, though single readings can be large; an effect the other way counts as inactive or inconclusive.

SMILES	LmPK inh	SARS PLpro yeast	RE007 growth inh	TbPYK inhibitor	Giardia FBPA inh-1	Giardia growth	Mammal cell tox	Giardia FBPA inh-2	Rabbit aldolase	GAPDH counter
C/C(CCC(C)C)=N\NC(=S)NCc1ccccc1	.	.	.	.	15.8µM	.	.	.	.	.
CCC(C)c1ccccc1NC(=O)C(C)N(C)Cc1cccc(OC)c1 (stereo unspecified)	.	.	.	.	19.9µM	?	.	.	.	.
O=C(c1cc(C2CC2)nn1-c1ccccc1)N1CCN(Cc2ccccc2)CC1	/	/	.	.	/	/	/	/	/	/
CC(N)C(O)c1ccc(O)c(O)c1 (stereo unspecified)	/	/	/	/	.	/	/	/	/	/
O=C1CSC(=S)N1	.	.	.[18.4 µM]	.	7.9µM	.	.	.	.	.
CCC(Oc1ccccc1)C(=O)Nc1ccccc1OCc1cc(=O)n2ccccc2n1 (stereo unspecified)	/	/	/	.	/	/	/	/	/	/
O=c1oc2ccccc2c2oc3cc(O)c(O)cc3c12	.	.	.	.	?	/	/	/	/	/
N#Cc1ccsc1NC(=O)c1ccc2ncsc2c1	/	/	.	.	/	/	/	/	/	/
O=C(Cn1c(=O)nc(-c2ccccc2)c2ccccc21)NCc1ccccc1Cl	/	/	/	.	/	/	/	/	/	/
CC(C)CC(=O)N1CCN(Cc2ccc(Cl)cc2)CC1	.	.	.	.	28.2µM	.	.	.	.	.
Cc1nc2nc(-c3ccc(Cl)cc3)cn2nc1C	?	.	.	.	.	/	/	/	/	/
Cc1ccc(NC(=O)CN(C)CC(=O)Nc2cccc(F)c2)cc1S(=O)(=O)N1CCCCCC1	.	.	.	.	15.8µM	.	.	.	.	.
O=c1[nH]nc(-c2ccc(F)cc2)cc1-c1ccccc1	.	.	.	.	.	/	/	/	/	/
Cn1c(=O)[nH]c(=O)c2c1nc(SCC(=O)O)n2Cc1ccccc1	.	.	.	?	14.1µM	.	.	.	.	.
Cc1ccc(NC(=S)N2CCC(c3ccc(C)cc3)C2)cc1 (stereo unspecified)	.	.	.	?	15.8µM	.[10.4 µM]	.	.	.	.
Cc1ccc(-n2nc3c(=S)[nH]nc(C)c3c2C)cc1	.	.	.	.	25µM	.	.	.	.	.
Cc1ccc2c(=O)cc(C(=O)Nc3ccc(S(=O)(=O)Nc4ncccn4)cc3)oc2c1C	/	/	/	.	/	/	/	/	/	/
O=C(N/N=C/c1ccccc1)c1ccco1	?	.	.	.	.	/	/	/	/	/
CCOc1ccc(N(C(=O)Nc2ccccc2)C2=NCCC2)cc1	.	.	.	.	.	/	/	/	/	/
O=C(O)CCCNc1cc(N2CCN(C(=O)c3ccco3)CC2)c2noc3c2c1C(=O)c1ccccc1-3	.	.	.	.	3.55µM	?	.	?	?	?

Assay outcomes (PubChem)
